Data: PubChem BioAssay (NCATS)
Where “and” joins values, the source holds several entries; their conditions need not be identical. Identical values can stand only once. Records with an inconclusive call do not appear. Calls of active or inactive are those of the source. Calls come from the whole dose curve; as a rule, active = well fitted cell-killing curve with a large enough effect in the repeat runs; inconclusive = weak or mixed curves; inactive = flat fitted curve, though single readings scatter.

assay: qHTS assay for small molecule agonists of the antioxidant response element (ARE) signaling pathway measured by Nrf2-dependant transcriptional activity - cell viability counter screen (AID 720653); conditions: ARE-bla HepG2 viability, CellTiter-Glo ATP luminescence, 16 h; active compounds read low
Source text: National Center for Advancing Translational Sciences [NCATS] NIH Chemical Genomics Center [NCGC] U.S. Environmental Protection Agency [EPA] National Institutes of Environmental Health Sciences [NIEHS] National Toxicology Program [NTP] Assay Overview: Oxidative stress has been implicated in the pathogenesis of a variety of diseases ranging from cancer to neurodegeneration. The antioxidant response element (ARE) signaling pathway plays an important role in the amelioration of oxidative stress. The CellSensor ARE-bla HepG2 cell line (Invitrogen) can be used for analyzing the Nrf2/antioxidant response signaling pathway. Nrf2 (NF-E2-related factor 2) and Nrf1 are transcription factors that bind to AREs and activate these genes. The CellSensor ARE-bla HepG2 cell line contains a beta-lactamase reporter gene under control of the Antioxidant Response Element (ARE) stably integrated into HepG2 cells. The activation of the report gene under culture conditions can be detected by fluorescence intensity. The cytotoxicity of the compounds against the ARE-bla HepG2 cell line was quantified by measuring the intracellular ATP content.
Assay Protocol Summary: ARE-bla HepG2 cells were dispensed at 2,000 cells/5 ul/well in 1536-well black wall/clear bottom plates using a Multidrop Combi (ThermoFisher Scientific, Waltham, MA) dispenser. After the assay plates were incubated at 37C/5% CO2 for 5 hrs, 23 nL of compounds dissolved in DMSO, positive controls or DMSO only was transferred to the assay plate by a pintool work station (Kalypsys, San Diego, CA). The plates were incubated at 37C/5% CO2 for 16 hrs. After 1 uL of LiveBLAzer B/G FRET substrate was added using a Flying Reagent Dispenser (FRD) (Aurora Discovery, San Diego, CA), the assay plates were incubated at room temperature for 2 hrs. The fluorescence intensity was measured by an Envision (PerkinElmer, Shelton, CT) plate reader. Cell viability using CellTiter Glo viability assay (Promega, Madison, WI) was also measured by adding 4 ul/well of CellTiter-Glo reagent into the same assay plate using a FRD. After 30 min incubation at room temperature, the luminescence intensity in the plates was measured using a ViewLux (PerkinElmer) plate reader.
% is set by controls: 0 for no effect and ±100 for the full control effect.

| Structure (SMILES) | max response |
| --- | --- |
| CC1CCCO1 (stereo not given) | -3.62% (inactive) |
| Cc1cc(C(=O)O)ccc1[N+](=O)[O-] | -1.45% (inactive) |
| CC(C)=CCl | 14.9% (inactive) |
| NC(=O)CCCCC(N)=O | -6.44% (inactive) |
| OCCO | -3.22% (inactive) |
| O=[N+]([O-])c1cc(C(F)(F)F)ccc1Cl | -6.2% (inactive) |
| Cc1nc2ccc(Cl)cc2[nH]1 | -4.37% (inactive) |
| CCCCCCCCN | 1.34% (inactive) |
| Cc1ccc(Cl)cc1N | 6.01% (inactive) |
| COC(=O)CS | -0.555% (inactive) |
| CC(=O)CC(C)C | 4.78% (inactive) |
| CC1(N)CCC(C(C)(C)N)CC1 (stereo not given) | 1.22% (inactive) |
| NC(=O)NC(N)=O | -4.93% (inactive) |
| CC(C)(C)OCC1CO1 (stereo not given) | 11% (inactive) |
| Nc1cc(S(=O)(=O)O)ccc1O | 3.72% (inactive) |
| CCOCC(=O)O | 1.2% (inactive) |
| Cc1cc(C)cc([N+](=O)[O-])c1 | -11.8% (inactive) |
| CC/C(C)=N/O | -8.91% (inactive) |
| CCCCC(C=O)CC (stereo not given) | 4.13% (inactive) |
| CCCCN(CCO)CCCC | -4.16% (inactive) |

| Structure (SMILES) | max response |
| --- | --- |
| CC(C)(C)OC=O | 9.86% (inactive) |
| COc1cccc2sc(N)nc12 | 1.42% (inactive) |
| O=C1NC(=O)c2cc([N+](=O)[O-])ccc21 | -3.07% (inactive) |
| CCCCCCCCC | 3.15% (inactive) |
| ClC/C=C/CCl | -6.38% (inactive) |
| CCC(C)(C)C | -1.09% (inactive) |
| O=C1OC(=O)c2c(Br)c(Br)c(Br)c(Br)c21 | -8.33% (inactive) and -1.37% (inactive) |
| Oc1c(Cl)ccc(Cl)c1Cl | 0.617% (inactive) |
| BrC(Br)C(Br)Br | 0.416% (inactive) |
| CC=O | 5.19% (inactive) |
| CC/C=C/C#N | 1.63% (inactive) |
| Cc1ccc(C(C)(C)C)cc1 | -0.19% (inactive) |
| O=C(O)c1ccc(Cl)cc1Cl | -0.648% (inactive) |
| Cc1c(N)cccc1[N+](=O)[O-] | 12.6% (inactive) |
| C/C=C1\CC2C=CC1C2 (stereo not given) | -2.33% (inactive) |
| CCNc1ccccc1 | -0.56% (inactive) |
| CCOc1ccc(NC(C)=O)cc1N | -8.42% (inactive) |
| O=c1[nH][nH]c(=O)c2cc([N+](=O)[O-])ccc12 | 5.62% (inactive) |
| Cc1ccc(S(=O)(=O)NC2CCCCC2)cc1 | 1.13% (inactive) |
| Nc1nc(-c2ccccc2)cs1 | 4.04% (inactive) |
